PubChem BioAssay

Experiment: probe aXIP binding to arrayed compounds – biochemical, NeuroSMM set, 635/667 nm fluorescence, primary screen (AID 1119);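 further: probe is the protein aXip251-270 applied at 1 µg/mL to compound-printed slides; binding of probe to printed compounds measured as 667 nm fluorescence plus signal to noise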
Conditions: small-molecule microarray, higher = more signal, called active from +8 up or from −8 down

Composite Z-score, inactive:
CC(C)[Si]1(C(C)C)OCc2cc(C3CC3)nc(-c3ccc(Oc4ccccc4)cc3)c21 -0.26
O=C1NC(=O)C2C1C=CC(C(O)c1ccco1)N2Nc1ccc(Cl)cc1Cl (stereo not drawn) 0.731
Cc1ccc(N2C(=O)c3ccccc3[C@@H](C(=O)NCCCN(C)C)[C@@H]2c2ccc(CO)cc2)nc1 0.403
CCCCCCc1nc(Cc2cc(OC)c(OC)c(OC)c2)cc2c1[Si](C(C)C)(C(C)C)OC2 0.0886
CCOC(=O)C1=C[C@@H](C(C)(C)C)N(S(=O)(=O)c2ccc(C)cc2)[C@H]1c1cccc2ccccc12 0.592
COc1cc2c(cc1O)C(c1cccs1)N(Cc1cc3c(cc1Br)OCO3)CC2 (stereo not drawn) 0.715
C=CCNC(=O)[C@@H]1[C@H]2C(=O)O[C@H](c3ccccc3)[C@H](c3ccccc3)N2[C@H](c2ccccc2OCCO)[C@@]12C(=O)Nc1ccc(C#CCC(C(=O)OC)C(=O)OC)cc12 0.822
C=CCN1C(=O)[C@]2(CCS(=O)(=O)c3ccccc3)N=C(c3ccc(OCCCO)cc3)O[C@@H]2c2ccccc21 -0.0072
CC(c1ccccc1)C(O)C1C=CC2C(=O)N(C)C(=O)C2N1Nc1ccccc1 (stereo not drawn) 0.318
N#Cc1ccc(NN2C(C(O)c3ccc(Br)cc3)C=CC3C(=O)N(c4ccccc4)C(=O)C32)cc1 (stereo not drawn) 0.718
COc1ccc([Si](C)(C)[C@@H]2[C@@H](CCO)O[C@]3(C(=O)N(Cc4cccc(NC(=O)[C@H](C)O)c4)c4ccccc43)[C@H]2C)cc1 0.234
CCCCC(CC)C(O)C1C=CC2C(=O)N(C)C(=O)C2N1Nc1ccccc1 (stereo not drawn) 0.576
COCCOC(=O)N1C(=O)[C@@]2(c3cc(C#CCCO)ccc31)[C@H](c1ccc(OCCO)cc1)N1[C@H](c3ccccc3)[C@H](c3ccccc3)OC(=O)[C@H]1[C@@H]2C(=O)Nc1nc2ccccc2s1 -0.22
[N-]=[N+]=NCc1ccccc1[C@@H]1OC(c2ccc(OCCCO)cc2)=N[C@]1(CCS(=O)(=O)c1ccccc1)C(=O)O 0.0313
O=C1C[C@]2(c3ccc([N+](=O)[O-])cc3)C(=O)N(C3CC3)c3cc(CO)ccc3[C@H]2N1CC12CC3CC(CC(C3)C1)C2 -0.571
CCCC[C@@H]1C[C@H]1[C@@H](NC(=O)c1cccs1)c1ccccc1C(F)(F)F -0.147
O=C(Cc1ccccc1)[C@H]1C2C=CCCC(c3ccccc3)=C2CN1Cc1ccccc1 (stereo partly drawn) -0.041
COC(=O)[C@]1(CCS(=O)(=O)c2ccccc2)N=C(c2ccc(OCCCO)cc2)O[C@@H]1c1ccccc1N=[N+]=[N-] 0.0652
COCCOC(=O)N1C(=O)[C@@]2(c3cc(C#CC4=CCCCC4)ccc31)[C@H](c1ccccc1OCCO)N1[C@H](c3ccccc3)[C@H](c3ccccc3)OC(=O)[C@H]1[C@@H]2C(=O)N1CCN(c2ncccn2)CC1 -0.17
CN(C)C(=O)[C@@]1(Cc2ccccc2)N=C(c2ccc(OCCCO)cc2)O[C@H]1c1ccccc1 0.684
COc1ccc(C#Cc2ccc3c(c2)[C@]2(C(=O)N3)[C@H](C(=O)O)[C@H]3C(=O)O[C@H](c4ccccc4)[C@H](c4ccccc4)N3[C@@H]2c2ccc(O)cc2)cc1 -0.118
CCCCC[C@H]1OC[C@@]23C=C(Br)[C@@H](CC12)[C@@]1(CO1)C3=O (stereo partly drawn) 0.39
CC1CC/C=C\[C@H]2OC34C=CCN(c5ccc(Cl)cc5)C(=O)[C@H]3N(C(C)CO)C(=O)[C@]4(C)C2C(=O)O1 (stereo partly drawn) -0.408
COc1cc2c(cc1O)C(C1CC1)N(Cc1cccc(OC(F)(F)F)c1)CC2 (stereo not drawn) 0.926
COc1cc(C(O)C2C=CC3C(=O)N(C)C(=O)C3N2Nc2ccccc2)cc(OC)c1OC (stereo not drawn) -0.014
[N-]=[N+]=NCc1ccccc1[C@H]1OC(c2ccc(OCCCO)cc2)=N[C@@]1(Cc1ccccc1N=[N+]=[N-])C(=O)NCC(O)CO (stereo partly drawn) 0.095
COC(=O)[C@@]1(Cc2ccc(OC)cc2)[C@H]2c3cc(C(=O)N(C)C)n(Cc4ccc(OC(F)(F)F)cc4)c3C[C@H]2CN1C(=O)c1ccccc1 0.255
C=C(/C(=C/C[C@H](OC(C)=O)c1ccc(CO)o1)c1cnc2ccccc2c1)C(C)C 0.456
